Experimental data reported in PubChem BioAssay AID1159580 (chemical genetic matrix, 2015).
“And” between values parts separate entries of the source, which are not always exact repeats. Identical values can stand only once. In all, about 5,500 compounds went through this assay and about 2,000 (36%) were called active. Not shown: some 18% with an inconclusive outcome. No stated cut-off is given here; in the data, active means normalized growth mostly below about 0.91 (no sharp cut-off); inconclusive means no clear call, values can overlap the other calls; inactive means mostly above about 0.92. The list shows a part of the results.

Assay: chemical genetic growth profiling, strain panel (AID 1159580);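 further: tested at 20 µM; growth read once vehicle control cultures reached saturation at 30 °C; 1 = growth at the plate median or of vehicle wells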
Conditions: growth OD

Measured: normalized growth

CN(C)c1ccc(O)c2c1C[C@H]1C[C@H]3[C@H](N(C)C)C(=O)C(C(N)=O)=C(O)[C@@]3(O)C(=O)C1=C2O
inactive: S. cerevisiae deletion strains, locus YAL013W, strain DEP1, stronger effect = lower value 0.988 | S. cerevisiae deletion strains, locus YBR021W, strain FUR4, stronger effect = lower value 0.915 | S. cerevisiae deletion strains, locus YBR229C, strain ROT2, stronger effect = lower value 0.947 | S. cerevisiae deletion strains, locus YCL029C, strain bik1, stronger effect = lower value 0.992 | S. cerevisiae deletion strains, locus YDL035C, strain GPR1, stronger effect = lower value 0.963 | S. cerevisiae deletion strains, locus YDL074C, strain BRE1, stronger effect = lower value 1 | S. cerevisiae deletion strains, locus YDL101C, strain DUN1, stronger effect = lower value 0.969 | S. cerevisiae deletion strains, locus YDL134C, strain PPH21, stronger effect = lower value 0.976 | S. cerevisiae deletion strains, locus YDL185W, strain tfp1, stronger effect = lower value 0.983 | S. cerevisiae deletion strains, locus YDL192W, strain arf1, stronger effect = lower value 0.962 | S. cerevisiae deletion strains, locus YDR101C, strain arx1, stronger effect = lower value 1 | S. cerevisiae deletion strains, locus YDR150W, strain NUM1, stronger effect = lower value 0.975 | S. cerevisiae deletion strains, locus YDR162C, strain NBP2, stronger effect = lower value 0.964 | S. cerevisiae deletion strains, locus YDR318W, strain mcm21, stronger effect = lower value 0.996 | S. cerevisiae deletion strains, locus YDR388W, stronger effect = lower value 0.997 | S. cerevisiae deletion strains, locus YDR502C, strain sam2, stronger effect = lower value 0.986 | S. cerevisiae deletion strains, locus YEL061C, strain CIN8, stronger effect = lower value 0.984 | S. cerevisiae deletion strains, locus YER110C, stronger effect = lower value 0.974 | S. cerevisiae deletion strains, locus YER155C, strain BEM2, stronger effect = lower value 1.03 | S. cerevisiae deletion strains, locus YER167W, strain BCK2, stronger effect = lower value 0.984 | S. cerevisiae deletion strains, locus YGL078C, strain dbp3, stronger effect = lower value 0.974 | S. cerevisiae deletion strains, locus YGL086W, strain mad1, stronger effect = lower value 0.98 | S. cerevisiae deletion strains, locus YGL248W, strain PDE1, stronger effect = lower value 0.974 | S. cerevisiae deletion strains, locus YGR078C, strain PAC10, stronger effect = lower value 0.966 | S. cerevisiae deletion strains, locus YGR135W, strain pre9, stronger effect = lower value 0.974 | S. cerevisiae deletion strains, locus YGR229C, strain SMI1, stronger effect = lower value 0.987 | S. cerevisiae deletion strains, locus YGR252W, strain gcn5, stronger effect = lower value 0.802 | S. cerevisiae deletion strains, locus YHR030C, strain SLT2, stronger effect = lower value 0.992 | S. cerevisiae deletion strains, locus YHR079C, strain IRE1 (second series), stronger effect = lower value 1 | S. cerevisiae deletion strains, locus YHR079C, strain IRE1, stronger effect = lower value 1.01 | S. cerevisiae deletion strains, locus YHR094C, strain hxt1, stronger effect = lower value 1.01 | S. cerevisiae deletion strains, locus YHR129C, strain ARP1, stronger effect = lower value 0.99 | S. cerevisiae deletion strains, locus YHR200W, strain rpn10, stronger effect = lower value 0.989 | S. cerevisiae deletion strains, locus YIL066C, strain RNR3, stronger effect = lower value 0.96 | S. cerevisiae deletion strains, locus YIL073C, strain SPO22, stronger effect = lower value 0.959 | S. cerevisiae deletion strains, locus YIL125W, strain kgd1, stronger effect = lower value 0.979 | S. cerevisiae deletion strains, locus YIR030C, strain dcg1, stronger effect = lower value 0.987 | S. cerevisiae deletion strains, locus YJL095W, strain BCK1, stronger effect = lower value 0.986 and 0.993 | S. cerevisiae deletion strains, locus YJL134W, strain LCB3, stronger effect = lower value 0.981 | S. cerevisiae deletion strains, locus YJL168C, strain set2, stronger effect = lower value 0.995 | S. cerevisiae deletion strains, locus YJL187C, strain SWE1 (second series), stronger effect = lower value 0.966 | S. cerevisiae deletion strains, locus YJR043C, strain POL32, stronger effect = lower value 0.992 | S. cerevisiae deletion strains, locus YJR066W, strain TOR1, stronger effect = lower value 0.941 | S. cerevisiae deletion strains, locus YJR075W, strain HOC1, stronger effect = lower value 1 | S. cerevisiae deletion strains, locus YKL009W, strain mrt4, stronger effect = lower value 0.974 | S. cerevisiae deletion strains, locus YKL068W, stronger effect = lower value 0.995 | S. cerevisiae deletion strains, locus YKL085W, strain MDH1 (second series), stronger effect = lower value 0.982 | S. cerevisiae deletion strains, locus YKL085W, strain MDH1, stronger effect = lower value 0.982 | S. cerevisiae deletion strains, locus YKL190W, strain CNB1, stronger effect = lower value 0.998 | S. cerevisiae deletion strains, locus YKR001C, strain vps1, stronger effect = lower value 0.966 | S. cerevisiae deletion strains, locus YLR039C, strain RIC1, stronger effect = lower value 0.937 | S. cerevisiae deletion strains, locus YLR058C, strain SHM2, stronger effect = lower value 0.957 | S. cerevisiae deletion strains, locus YLR102C, strain apc9, stronger effect = lower value 0.989 | S. cerevisiae deletion strains, locus YLR113W, strain HOG1, stronger effect = lower value 1.01 | S. cerevisiae deletion strains, locus YLR262C, strain YPT6, stronger effect = lower value 0.895 | S. cerevisiae deletion strains, locus YLR268W, strain sec22, stronger effect = lower value 1.04 | S. cerevisiae deletion strains, locus YLR330W, strain CHS5, stronger effect = lower value 0.989 | S. cerevisiae deletion strains, locus YLR342W, strain FKS1 (second series), stronger effect = lower value 0.851 | S. cerevisiae deletion strains, locus YLR371W, strain rom2, stronger effect = lower value 0.98 | S. cerevisiae deletion strains, locus YLR418C, strain cdc73, stronger effect = lower value 0.909 | S. cerevisiae deletion strains, locus YML016C, strain PPZ1, stronger effect = lower value 0.974 | S. cerevisiae deletion strains, locus YML032C, strain rad52, stronger effect = lower value 1 | S. cerevisiae deletion strains, locus YML124C, strain tub3, stronger effect = lower value 0.991 | S. cerevisiae deletion strains, locus YMR078C, strain ctf18, stronger effect = lower value 0.993 | S. cerevisiae deletion strains, locus YMR223W, strain ubp8, stronger effect = lower value 0.934 | S. cerevisiae deletion strains, locus YMR263W, strain SAP30, stronger effect = lower value 0.991 | S. cerevisiae deletion strains, locus YMR307W, strain GAS1, stronger effect = lower value 0.879 | S. cerevisiae deletion strains, locus YNL067W, strain RPL9B, stronger effect = lower value 1 | S. cerevisiae deletion strains, locus YNL128W, strain TEP1, stronger effect = lower value 0.922 | S. cerevisiae deletion strains, locus YNL153C, strain GIM3, stronger effect = lower value 0.985 | S. cerevisiae deletion strains, locus YNL183C, strain NPR1, stronger effect = lower value 0.968 | S. cerevisiae deletion strains, locus YNL233W, strain BNI4, stronger effect = lower value 1 | S. cerevisiae deletion strains, locus YNL250W, strain rad50, stronger effect = lower value 0.975 | S. cerevisiae deletion strains, locus YNL271C, strain bni1, stronger effect = lower value 0.989 | S. cerevisiae deletion strains, locus YNL298W, strain CLA4, stronger effect = lower value 0.987 | S. cerevisiae deletion strains, locus YNL307C, strain MCK1, stronger effect = lower value 0.997 | S. cerevisiae deletion strains, locus YNL322C, strain KRE1, stronger effect = lower value 0.993 | S. cerevisiae deletion strains, locus YNR052C, strain pop2, stronger effect = lower value 0.978 | S. cerevisiae deletion strains, locus YOL006C, strain TOP1, stronger effect = lower value 0.887 | S. cerevisiae deletion strains, locus YOL012C, strain htz1 0.571 | S. cerevisiae deletion strains, locus YOL147C, strain pex11, stronger effect = lower value 0.994 | S. cerevisiae deletion strains, locus YOR061W, strain CKA2, stronger effect = lower value 0.967 | S. cerevisiae deletion strains, locus YOR069W, strain VPS5, stronger effect = lower value 0.985 | S. cerevisiae deletion strains, locus YOR136W, strain idh2, stronger effect = lower value 0.978 | S. cerevisiae deletion strains, locus YOR144C, strain elg1, stronger effect = lower value 0.996 | S. cerevisiae deletion strains, locus YOR184W, strain ser1, stronger effect = lower value 0.985 | S. cerevisiae deletion strains, locus YOR231W, strain MKK1, stronger effect = lower value 1.01 | S. cerevisiae deletion strains, locus YOR316C, strain cot1, stronger effect = lower value 0.998 | S. cerevisiae deletion strains, locus YPL055C, strain LGE1, stronger effect = lower value 0.958 | S. cerevisiae deletion strains, locus YPL241C, strain CIN2, stronger effect = lower value 0.981 | S. cerevisiae deletion strains, locus YPL256C, strain CLN2, stronger effect = lower value 1.01 | S. cerevisiae deletion strains, locus YPR119W, strain clb2, stronger effect = lower value 0.996 | S. cerevisiae deletion strains, locus YPR141C, strain kar3, stronger effect = lower value 0.997 | S. cerevisiae deletion strains, locus YPR163C, strain tif3, stronger effect = lower value 0.99 | S. cerevisiae deletion strains, locus YPR167C, strain met16, stronger effect = lower value 1 | S. cerevisiae deletion strains, strain wtn01, stronger effect = lower value 1.02 | S. cerevisiae strains, strain wild type, stronger effect = lower value 0.981
